Measurements from the supplement of paper PMC6089552.
Hit rate of the full screen: of about 3,200 compounds, about 300 (9.4%) showed activity. For the sample, actives were picked, then their nearest neighbours and some compounds at random.

Tested on: A673/TR/shEF
Experiment: cell viability (LOESS-normalised, relative to median of negative controls) (log2 ratio); higher = more viable cells (less compound effect), active = hit call of the paper (over 3 MAD below the median)
Conditions: treatment time: 72 h
Method in brief: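 A673/TR/shEF Ewing sarcoma cells (1,500 per well, 384-well plates) were grown with or without doxycycline to induce EWS-FLI1 shRNA knockdown, starting 24 h before compounds. Library compounds at two or more concentrations, with DMSO controls, were added for three days. Cell viability was read by CellTiter-Glo luminescence on an Envision reader, then LOESS-corrected per plate, divided by the median of negative controls and log2-transformed. Hits were wells at least three median absolute deviations from the median of all screened wells.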

[1] = 0.25 µM, library screen: screen2, EWS-FLI1 expression: high (no doxycycline)
[2] = 0.25 µM, library screen: screen2, EWS-FLI1 expression: low (doxycycline-induced shRNA knockdown)
[3] = 2.5 µM, library screen: screen2, EWS-FLI1 expression: high (no doxycycline)
[4] = 2.5 µM, library screen: screen2, EWS-FLI1 expression: low (doxycycline-induced shRNA knockdown)
[5] = 0.25 µM, library screen: screen1, EWS-FLI1 expression: high (no doxycycline)
[6] = 0.25 µM, library screen: screen1, EWS-FLI1 expression: low (doxycycline-induced shRNA knockdown)
[7] = 2.5 µM, library screen: screen1, EWS-FLI1 expression: high (no doxycycline)
[8] = 2.5 µM, library screen: screen1, EWS-FLI1 expression: low (doxycycline-induced shRNA knockdown)
[9] = 0.025 µM, library screen: screen2, EWS-FLI1 expression: high (no doxycycline)
[10] = 0.025 µM, library screen: screen2, EWS-FLI1 expression: low (doxycycline-induced shRNA knockdown)
[11] = 25 µM, library screen: screen2, EWS-FLI1 expression: high (no doxycycline)
[12] = 25 µM, library screen: screen2, EWS-FLI1 expression: low (doxycycline-induced shRNA knockdown)
[13] = 0.103 µM, library screen: screen3, EWS-FLI1 expression: high (no doxycycline)
[14] = 0.103 µM, library screen: screen3, EWS-FLI1 expression: low (doxycycline-induced shRNA knockdown)
[15] = 0.308 µM, library screen: screen3, EWS-FLI1 expression: high (no doxycycline)
[16] = 0.308 µM, library screen: screen3, EWS-FLI1 expression: low (doxycycline-induced shRNA knockdown)
[17] = 0.926 µM, library screen: screen3, EWS-FLI1 expression: high (no doxycycline)
[18] = 0.926 µM, library screen: screen3, EWS-FLI1 expression: low (doxycycline-induced shRNA knockdown)
[19] = 2.8 µM, library screen: screen3, EWS-FLI1 expression: high (no doxycycline)
[20] = 2.8 µM, library screen: screen3, EWS-FLI1 expression: low (doxycycline-induced shRNA knockdown)
[21] = 8.3 µM, library screen: screen3, EWS-FLI1 expression: high (no doxycycline)
[22] = 8.3 µM, library screen: screen3, EWS-FLI1 expression: low (doxycycline-induced shRNA knockdown)
[23] = 25 µM, library screen: screen3, EWS-FLI1 expression: high (no doxycycline)
[24] = 25 µM, library screen: screen3, EWS-FLI1 expression: low (doxycycline-induced shRNA knockdown)
[25] = 0.025 µM, library screen: screen1, EWS-FLI1 expression: high (no doxycycline)
[26] = 0.025 µM, library screen: screen1, EWS-FLI1 expression: low (doxycycline-induced shRNA knockdown)
[27] = 25 µM, library screen: screen1, EWS-FLI1 expression: high (no doxycycline)
[28] = 25 µM, library screen: screen1, EWS-FLI1 expression: low (doxycycline-induced shRNA knockdown)

Measured: cell viability (log2)

CC(C)(C)[C@]1(O)CCN2CC3c4ccccc4CCc4cccc(c43)[C@@H]2C1 (some centres undefined)
inactive: [1] 0.166 | [2] 0.165 | [3] 0.11 | [4] 0.076

CC12CCC3c4ccc(OCc5ccccc5)cc4CCC3C1C[C@@H](O)[C@@H]2O (some centres undefined)
inactive: [5] 0.0858 | [6] 0.0634 | [7] 0.147 | [8] 0.17

COc1cc(NC(C)CCCN)c2ncccc2c1 (centres undefined)
active: [11] -0.632
inactive: [9] 0.0561 | [10] -0.00137 | [5] 0.054 | [6] 0.199 | [1] 0.0891 | [2] 0.0483 | [7] 0.127 | [8] 0.305 | [3] 0.104 | [4] -0.00544 | [12] -0.0311

CCCCC1=NC2(CCCC2)C(=O)N1Cc1ccc(-c2ccccc2-c2nn[nH]n2)cc1
inactive: [13] 0.107 | [14] 0.0606 | [5] 0.058 | [6] 0.0291 | [15] -0.0112 | [16] 0.0296 | [17] 0.00566 | [18] 0.0237 | [7] 0.0857 | [8] 0.072 | [19] 0.0909 | [20] 0.0243 | [21] 0.0907 | [22] 0.057 | [23] 0.0719 | [24] 0.134

CC(C)[C@@H]1CC[C@@H](C)CC1=O
inactive: [5] 0.057 | [6] 0.0478 | [7] 0.148 | [8] 0.0792

CN1CCCC(n2nc(Cc3ccc(Cl)cc3)c3ccccc3c2=O)CC1 (centres undefined)
inactive: [13] 0.00451 | [14] 0.0233 | [15] 0.0154 | [16] 0.0686 | [17] 0.0285 | [18] 0.0485 | [19] 0.0385 | [20] 0.0809 | [21] 0.0197 | [22] 0.0247 | [23] -0.00429 | [24] -0.0202

O=C(c1cc(Cc2n[nH]c(=O)c3ccccc23)ccc1F)N1CCN(C(=O)C2CC2)CC1
active: [23] -0.244 | [24] -0.143
inactive: [13] -0.00614 | [14] 0.0146 | [15] -0.0732 | [16] -0.0144 | [17] 0.00937 | [18] 0.0508 | [19] -0.137 | [20] 0.0104 | [21] -0.158 | [22] -0.00135

CC(=O)[C@H]1CCC2C3CC=C4C[C@@H](OS(=O)(=O)O)CC[C@]4(C)C3CC[C@@]21C (some centres undefined)
inactive: [1] 0.147 | [2] 0.0952 | [3] 0.0185 | [4] -0.0104

COc1ccc(-c2coc3c(OC)c(OC)cc(OC)c3c2=O)cc1
inactive: [5] 0.0837 | [6] 0.0693 | [7] 0.102 | [8] 0.078

CCOc1ccccc1N1C(=O)c2cccc3cccc(c23)C1=O
inactive: [5] 0.0619 | [6] 0.0408 | [7] 0.058 | [8] 0.0712

CC(C)(C)n1nc(-c2ccc(Cl)cc2)c2c(N)ncnc21
active: [7] -0.388 | [27] -0.453
inactive: [25] 0.227 | [26] -0.0277 | [5] 0.174 | [6] 0.0475 | [8] 0.0249 | [28] -0.00123

C=CC(=O)N1CCC[C@@H](n2nc(-c3ccc(Oc4ccccc4)cc3)c3c(N)ncnc32)C1
inactive: [13] -0.0901 | [14] 0.0229 | [15] -0.0466 | [16] 0.0297 | [17] 0.021 | [18] 0.0235 | [19] -0.0315 | [20] 0.0823 | [21] -0.0558 | [22] 0.16 | [23] -0.158 | [24] 0.0664

CCc1nc(N)nc(N)c1-c1ccc(Cl)cc1
inactive: [9] 0.129 | [10] 0.0541 | [13] 0.0417 | [14] 0.0477 | [5] 0.0408 | [6] 0.123 | [1] 0.112 | [2] 0.0163 | [15] 0.0837 | [16] 0.135 | [17] 0.0823 | [18] 0.107 | [7] 0.0817 | [8] 0.0354 | [3] 0.122 | [4] 0.129 | [19] 0.0808 | [20] 0.046 | [21] 0.0995 | [22] 0.0615 | [11] 0.0523 | [12] -0.0463 | [23] 0.153 | [24] 0.146

Cc1ccc(-c2nn(C(C)(C)C)c3ncnc(N)c23)cc1
active: [27] -0.108
inactive: [25] 0.00835 | [26] -0.00557 | [5] 0.0184 | [6] 0.0452 | [7] -0.0765 | [8] 0.104 | [28] -0.07

CC(=O)Oc1cc2c(c(C)c1OC(C)=O)CC=C1[C@@]2(C)CC[C@@]2(C)[C@@H]3C[C@](C)(C(=O)O)CC[C@]3(C)CC[C@]12C
inactive: [5] 0.0258 | [6] 0.000386 | [7] 0.0381 | [8] 0.209

CCN1CCN(CC(O)COc2cc(C)c(Cl)c(C)c2)CC1 (centres undefined)
inactive: [5] 0.082 | [6] 0.0372 | [7] 0.096 | [8] 0.29

CCCCCCCCCC(=O)N[C@@H](Cc1c[nH]c2ccccc12)C(=O)N[C@@H](CC(N)=O)C(=O)N[C@@H](CC(=O)O)C(=O)NC1C(=O)NCC(=O)N[C@@H](CCCN)C(=O)N[C@@H](CC(=O)O)C(=O)N[C@H](C)C(=O)N[C@@H](CC(=O)O)C(=O)NCC(=O)N[C@H](CO)C(=O)N[C@@H](C(C)CC(=O)O)C(=O)N[C@@H](CC(=O)c2ccccc2N)C(=O)OC1C (some centres undefined)
inactive: [13] -0.000338 | [14] -0.000608 | [15] 0.0186 | [16] 0.0343 | [17] 0.103 | [18] 0.0444 | [19] 0.0611 | [20] 0.0124 | [21] 0.0568 | [22] 0.116 | [23] -0.0118 | [24] -0.0633

COc1cc(OC)cc(C(CNc2ncnc3c2ncn3C2O[C@H](CO)[C@@H](O)[C@H]2O)c2ccccc2C)c1 (some centres undefined)
inactive: [1] 0.151 | [2] 0.0311 | [3] 0.147 | [4] 0.121

C#CCCCCCCCCCCC[C@@H](O)C[C@@H](O)COC(C)=O
inactive: [5] 0.145 | [6] 0.0417 | [7] 0.08 | [8] 0.0325

COc1ccc(CN2CCN(Cc3ccccc3C(F)(F)F)CC2)c(OC)c1OC
inactive: [5] -0.00682 | [6] 0.0327 | [7] 0.087 | [8] 0.144

CC=C(C)C(=O)OC1Cc2c(ccc3ccc(=O)oc23)OC1(C)C (centres undefined)
inactive: [5] 0.052 | [6] 0.0529 | [7] 0.186 | [8] 0.0456

CCCCCCCCCCCCCCCCCCOCC(O)CO (centres undefined)
inactive: [5] 0.0496 | [6] 0.117 | [7] 0.142 | [8] 0.0249

COc1ccc2c(c1)OC[C@@H](Cc1ccc(OC)c(OC)c1)C2=O
inactive: [5] -0.018 | [6] 0.0264 | [7] 0.11 | [8] 0.0741

COc1ccc2c(c1)OCC(Cc1ccc(OC)c(OC(C)=O)c1)C2=O (centres undefined)
active: [7] -0.246
inactive: [5] 0.0793 | [6] -0.0163 | [8] -0.0188

COc1ccc2c(c1)OC[C@@H](Cc1ccc(OC)c(OC)c1)[C@@H]2O
inactive: [5] 0.137 | [6] -0.0181 | [7] 0.209 | [8] 0.0843

Oc1cc(O)c2c(c1)O[C@H](c1cc(O)c(O)c(O)c1)[C@H](O)[C@H]2c1c(O)cc(O)c2c1O[C@H](c1cc(O)c(O)c(O)c1)[C@H](O)[C@H]2c1c(O)cc(O)c2c1O[C@H](c1cc(O)c(O)c(O)c1)[C@H](O)C2
inactive: [5] -0.0224 | [6] 0.066 | [7] 0.107 | [8] 0.0716

OC[C@H]1O[C@@H](O[C@H]2[C@H](O)[C@@H](O)C(O)O[C@@H]2CO)[C@H](O)[C@@H](O)[C@@H]1O (some centres undefined)
inactive: [5] -0.0294 | [6] 0.0659 | [7] 0.116 | [8] 0.0995

C[C@H](Cn1cnc2c(N)ncnc21)OCP(=O)(O)O
inactive: [13] 0.0857 | [14] 0.09 | [1] 0.128 | [2] 0.113 | [15] 0.00908 | [16] 0.0155 | [17] 0.0338 | [18] 0.0939 | [3] 0.189 | [4] 0.0365 | [19] 0.0533 | [20] 0.0269 | [21] -0.0007 | [22] 0.0852 | [23] 0.0436 | [24] 0.126

CC(C)(C)C(=O)OCOP(=O)(COCCn1cnc2c(N)ncnc21)OCOC(=O)C(C)(C)C
inactive: [13] -0.0455 | [14] 0.0657 | [15] -0.0326 | [16] 0.0345 | [17] -0.105 | [18] -0.0287 | [20] -0.0209 | [22] -0.0516
active: [19] -0.371 | [21] -0.686 | [23] -1.44 | [24] -0.304

Nc1ncnc2c1ncn2[C@@H]1O[C@H](COP(=O)(O)O)[C@@H](O)[C@H]1O
inactive: [5] 0.101 | [6] -0.0633 | [7] 0.171 | [8] 0.117

CC1CCC(O)C/C1=C/C=C1\CCCC2(C)C1CCC2C(C)/C=C/C(C)C(C)C (centres undefined)
inactive: [5] 0.0469 | [6] 0.0169 | [7] 0.0774 | [8] 0.0401
